# In PubChem BioAssay:
# The source made the active and inactive calls.
# What was measured:
# [1] = test system: PRMT1 (protein arginine N-methyltransferase 1); test: PRMT1 binders on small-molecule microarrays, primary screen, biochemical, small-molecule microarray, 635 nm fluorescence (AID 1088); details: small-molecule microarray binding, higher = more signal;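 further: binding of Prmt1 protein to compounds spotted on small-molecule microarray slides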
# [2] = yeast growth modulation, basal conditions, primary screen, YJM789 clinical isolate, OD600, 24 h (AID 1089);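 further: growth of clinical yeast isolate S. cerevisiae YJM 789 seeded 1000 cells per well; test concentration not given here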; details: S. cerevisiae YJM789 growth, higher = more signal, called active from +8 up or from −8 down
# [3] = fission yeast growth modulation, primary screen, strain 972, OD600, 24 h, no modulator (AID 1090);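 further: basal condition with compound alone and no growth modifier present; test concentration not given here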; details: S. pombe 972 growth, higher = more signal, called active from +8 up or from −8 down
# [4] = S. cerevisiae growth modulation with rapamycin, primary screen, strain BY4716, OD600, 96 h (AID 1091); details: higher = more signal, called active from +8 up or from −8 down; further: test concentration not given here
# [5] = target: Torsin-1A-interacting protein 2 (Homo sapiens) (UniProt Q8NFQ8); test: LULL1 binders on small-molecule microarray, primary screen, cell lysate, human LULL1 lysate, 635/667 nm fluorescence (AID 1092); details: hLULL1 lysate binding, 635 nm fluorescence, higher = more signal;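 further: probe is lysate of COS7 cells overexpressing human LULL1; score merges per-feature 667 nm fluorescence with signal-to-noise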
# Torsin-1A-interacting protein 2 (Homo sapiens), sequence (Q8NFQ8 whole entry, looked up): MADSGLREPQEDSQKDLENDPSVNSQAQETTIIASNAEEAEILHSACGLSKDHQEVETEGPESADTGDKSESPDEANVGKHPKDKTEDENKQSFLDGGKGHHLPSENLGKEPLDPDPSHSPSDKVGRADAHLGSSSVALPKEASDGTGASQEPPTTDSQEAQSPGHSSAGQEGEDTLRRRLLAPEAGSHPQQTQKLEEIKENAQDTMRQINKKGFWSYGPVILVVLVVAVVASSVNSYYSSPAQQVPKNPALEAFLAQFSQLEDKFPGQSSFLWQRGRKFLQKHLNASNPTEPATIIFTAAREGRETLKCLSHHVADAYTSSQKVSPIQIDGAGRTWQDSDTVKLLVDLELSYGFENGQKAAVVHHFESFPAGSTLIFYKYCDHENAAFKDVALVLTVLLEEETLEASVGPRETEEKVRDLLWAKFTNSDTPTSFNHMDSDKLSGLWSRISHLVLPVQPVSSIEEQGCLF
# [6] = E. coli growth modulation, two-sided OD650, primary screen, E. coli filamentation project, strain DRC41, 24 h (AID 1093); details: OD650, 24 h, higher = more signal, called active from +8 up or from −8 down;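 further: MC1000 strain lacking acrAB efflux and sulA so SOS filamentation is blocked; test concentration not given here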
# [7] = small-molecule microarray binders of probe aLefty2, primary screen, biochemical, biotinylated probe, 635/667 nm fluorescence (AID 1094); details: higher = more signal;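 further: score merges spot fluorescence near 667 nm with spot signal-to-noise ratio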
# [8] = test system: Noggin (protein binding on small-molecule microarray); test: Noggin binders on small-molecule microarray, primary screen, biochemical, 635/667 nm fluorescence (AID 1095); details: 635 nm fluorescence, higher = more signal;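 further: score merges 667 nm feature fluorescence with signal to noise over triplicate slides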
# [9] = target: Neurogenic locus notch homolog protein 3 (Homo sapiens) (UniProt Q9UM47); test: NOTCH3 binders on small-molecule microarray, primary screen, biochemical, 635/667 nm fluorescence (AID 1096); details: NOTCH3 binding, 635 nm fluorescence, higher = more signal
# Neurogenic locus notch homolog protein 3 (Homo sapiens), sequence (Q9UM47 whole entry, looked up): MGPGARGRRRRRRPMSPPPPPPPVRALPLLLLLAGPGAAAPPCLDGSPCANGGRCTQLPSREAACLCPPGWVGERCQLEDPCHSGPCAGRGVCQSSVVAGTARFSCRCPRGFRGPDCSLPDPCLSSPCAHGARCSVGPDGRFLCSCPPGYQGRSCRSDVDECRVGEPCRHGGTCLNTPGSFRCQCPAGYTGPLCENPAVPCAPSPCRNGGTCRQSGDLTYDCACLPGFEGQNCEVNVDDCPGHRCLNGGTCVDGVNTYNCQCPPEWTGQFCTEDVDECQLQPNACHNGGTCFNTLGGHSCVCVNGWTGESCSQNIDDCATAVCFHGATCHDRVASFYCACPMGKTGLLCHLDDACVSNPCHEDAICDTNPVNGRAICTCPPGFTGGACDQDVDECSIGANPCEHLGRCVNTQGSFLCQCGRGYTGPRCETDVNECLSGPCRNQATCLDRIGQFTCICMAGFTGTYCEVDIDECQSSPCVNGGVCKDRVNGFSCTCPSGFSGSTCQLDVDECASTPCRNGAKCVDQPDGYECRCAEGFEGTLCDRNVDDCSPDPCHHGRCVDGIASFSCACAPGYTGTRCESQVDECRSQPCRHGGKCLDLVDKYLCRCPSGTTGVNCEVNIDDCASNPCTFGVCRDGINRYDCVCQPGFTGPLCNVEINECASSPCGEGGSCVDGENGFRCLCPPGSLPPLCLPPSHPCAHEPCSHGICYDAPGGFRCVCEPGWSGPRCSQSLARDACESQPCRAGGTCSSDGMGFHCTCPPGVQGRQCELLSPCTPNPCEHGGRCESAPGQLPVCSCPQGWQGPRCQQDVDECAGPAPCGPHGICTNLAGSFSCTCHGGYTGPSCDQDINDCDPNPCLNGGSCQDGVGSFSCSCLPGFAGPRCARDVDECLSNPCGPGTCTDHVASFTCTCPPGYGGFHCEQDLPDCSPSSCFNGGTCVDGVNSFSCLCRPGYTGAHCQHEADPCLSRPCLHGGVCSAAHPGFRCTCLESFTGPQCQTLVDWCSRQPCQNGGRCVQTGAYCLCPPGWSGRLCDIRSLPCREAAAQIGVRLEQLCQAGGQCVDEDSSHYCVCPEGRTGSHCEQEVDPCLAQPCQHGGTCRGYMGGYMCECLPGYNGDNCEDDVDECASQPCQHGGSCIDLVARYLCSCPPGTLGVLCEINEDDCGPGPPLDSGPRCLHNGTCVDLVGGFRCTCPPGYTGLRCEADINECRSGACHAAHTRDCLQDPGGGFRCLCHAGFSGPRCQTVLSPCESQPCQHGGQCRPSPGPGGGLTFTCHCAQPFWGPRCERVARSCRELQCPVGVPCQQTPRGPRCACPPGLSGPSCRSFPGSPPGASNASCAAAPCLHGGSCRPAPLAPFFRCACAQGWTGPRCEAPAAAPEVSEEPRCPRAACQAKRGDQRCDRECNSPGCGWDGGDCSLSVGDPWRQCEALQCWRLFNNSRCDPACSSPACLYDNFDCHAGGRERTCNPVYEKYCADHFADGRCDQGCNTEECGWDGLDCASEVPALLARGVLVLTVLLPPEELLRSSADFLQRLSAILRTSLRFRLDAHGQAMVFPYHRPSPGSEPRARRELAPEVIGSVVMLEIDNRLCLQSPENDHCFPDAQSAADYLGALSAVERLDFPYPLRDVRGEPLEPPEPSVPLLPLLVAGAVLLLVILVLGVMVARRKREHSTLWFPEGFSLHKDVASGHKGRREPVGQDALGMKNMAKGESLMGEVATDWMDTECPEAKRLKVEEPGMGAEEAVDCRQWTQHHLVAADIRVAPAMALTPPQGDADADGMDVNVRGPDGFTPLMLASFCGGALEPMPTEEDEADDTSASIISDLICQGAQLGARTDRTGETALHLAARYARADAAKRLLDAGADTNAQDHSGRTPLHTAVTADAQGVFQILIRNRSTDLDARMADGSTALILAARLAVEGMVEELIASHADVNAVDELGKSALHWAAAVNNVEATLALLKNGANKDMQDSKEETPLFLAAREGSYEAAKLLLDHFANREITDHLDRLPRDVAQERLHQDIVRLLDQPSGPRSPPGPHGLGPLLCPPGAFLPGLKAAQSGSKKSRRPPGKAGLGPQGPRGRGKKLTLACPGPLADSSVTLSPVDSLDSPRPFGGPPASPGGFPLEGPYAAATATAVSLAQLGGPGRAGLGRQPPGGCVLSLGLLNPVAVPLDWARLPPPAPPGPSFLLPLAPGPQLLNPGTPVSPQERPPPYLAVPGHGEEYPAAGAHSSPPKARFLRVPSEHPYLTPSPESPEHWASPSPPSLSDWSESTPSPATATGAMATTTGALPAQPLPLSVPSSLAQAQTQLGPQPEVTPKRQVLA
# [10] = small-molecule microarray binders of probe aEGFR, primary screen, biochemical, biotinylated probe, 635/667 nm fluorescence (AID 1097); details: higher = more signal;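 further: probe is a biotinylated anti-EGFR antibody binding compounds printed on slides; score combines fluorescence near 667 nm and signal to noise of each spot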
compound,measurement,setting,value
CC=CC(O)C1C=CC2C(=O)N(C)C(=O)C2N1NC(=O)OC(C)(C)C (stereo not given),composite z-score,[1],0.534
same,z-score,[2],-0.219 (inactive)
same,z-score,[3],0.64 (inactive)
same,z-score,[4],0.0896 (inactive)
same,composite z-score,[5],0.522
same,z-score,[6],-1.13 (inactive)
same,composite z-score,[7],-0.286
same,composite z-score,[8],0.251
same,composite z-score,[9],0.775
same,composite z-score,[10],-0.0244
CC(C)[Si](C#CCCCC#N)(O[C@H](c1ccccc1)c1cn([C@H](C)c2ccccc2)nn1)C(C)C,composite z-score,[1],1.48
same,z-score,[2],-0.766 (inactive)
same,z-score,[3],-0.415 (inactive)
same,z-score,[4],-3.12 (inactive)
same,composite z-score,[5],0.76
same,z-score,[6],0.674 (inactive)
same,composite z-score,[7],0.064
same,composite z-score,[8],1.08
same,composite z-score,[9],1.1
same,composite z-score,[10],-0.152
Cc1ccc(S[C@]2(C(=O)NCC(F)(F)F)CC(=O)N(C3CCCCC3)[C@@H]2c2ccc(CO)cc2)cc1,composite z-score,[1],1.28
same,z-score,[2],0.565 (inactive)
same,z-score,[3],-0.211 (inactive)
same,z-score,[4],-0.0121 (inactive)
same,composite z-score,[5],2.9
same,z-score,[6],0.471 (inactive)
same,composite z-score,[7],0.0078
same,composite z-score,[8],-0.461
same,composite z-score,[9],-0.107
same,composite z-score,[10],-0.194
CC(C)C[C@@H]1NC(=O)[C@H]2C[C@@H](C(=O)NCCCCCCNC(=O)CS)[C@@H](c3ccc(O)cc3)N2C1=O,composite z-score,[1],1.54
same,z-score,[2],0.107 (inactive)
same,z-score,[3],0.673 (inactive)
same,z-score,[4],0.185 (inactive)
same,composite z-score,[5],2.91
same,z-score,[6],0.205 (inactive)
same,composite z-score,[7],-0.101
same,composite z-score,[8],1.14
same,composite z-score,[9],0.589
same,composite z-score,[10],-0.0594
Cc1ccc(F)cc1S(=O)(=O)N[C@@H]1CCN(Cc2ccc3c(c2)OCO3)C1,composite z-score,[1],-0.5
same,z-score,[2],0.158 (inactive)
same,z-score,[3],-2.41 (inactive)
same,z-score,[4],1.23 (inactive)
same,composite z-score,[5],-0.539
same,z-score,[6],-1.4 (inactive)
same,composite z-score,[7],-0.148
same,composite z-score,[8],0.171
same,composite z-score,[9],-0.307
same,composite z-score,[10],-0.226
C[N+](C)(C)CCCCCCNC(=O)[C@H]1C[C@H]2C(=O)NCC(=O)N2[C@H]1c1cccc(OCCO)c1,composite z-score,[1],1.22
same,z-score,[2],-0.874 (inactive)
same,z-score,[3],0.198 (inactive)
same,z-score,[4],0.0891 (inactive)
same,composite z-score,[5],3.07
same,z-score,[6],-0.329 (inactive)
same,composite z-score,[7],-0.133
same,composite z-score,[8],1.48
same,composite z-score,[9],1.12
same,composite z-score,[10],0.208
COCCOC(=O)N1C(=O)[C@@]2(c3cc(C#CC4(O)CCCCCC4)ccc31)[C@H](C(=O)NC[C@H](O)c1ccccc1)[C@H]1C(=O)O[C@H](c3ccccc3)[C@H](c3ccccc3)N1[C@@H]2c1ccc(O)cc1,composite z-score,[1],1.48
same,z-score,[2],0.295 (inactive)
same,z-score,[3],0.956 (inactive)
same,z-score,[4],0.927 (inactive)
same,composite z-score,[5],2.49
same,z-score,[6],1.43 (inactive)
same,composite z-score,[7],-0.0289
same,composite z-score,[8],0.3
same,composite z-score,[9],0.871
same,composite z-score,[10],-0.0703
COc1ccc([Si](C)(C)[C@H]2[C@H](CCO)O[C@@]3(C(=O)N(Cc4ccc(N5CCOC5=O)cc4)c4ccccc43)[C@@H]2C)cc1,composite z-score,[1],1.06
same,z-score,[2],3.62 (inactive)
same,z-score,[3],0.623 (inactive)
same,z-score,[4],35.9 (active)
same,composite z-score,[5],1.27
same,z-score,[6],0.816 (inactive)
same,composite z-score,[7],-0.139
same,composite z-score,[8],0.0178
same,composite z-score,[9],0.287
same,composite z-score,[10],-0.315
COCCOC(=O)N1C(=O)[C@@]2(c3cc(C#CCCO)ccc31)[C@H](c1ccc(O)cc1)N1[C@H](c3ccccc3)[C@H](c3ccccc3)OC(=O)[C@H]1[C@@H]2C(=O)N1CCc2cc(OC)c(OC)cc2C1,composite z-score,[1],1.52
same,z-score,[2],0.47 (inactive)
same,z-score,[3],0.511 (inactive)
same,z-score,[4],1.23 (inactive)
same,composite z-score,[5],2.45
same,z-score,[6],-0.617 (inactive)
same,composite z-score,[7],-0.0616
same,composite z-score,[8],1.55
same,composite z-score,[9],1.06
same,composite z-score,[10],0.122
CCC[C@@H]1C=C(C(=O)OCC)[C@H](c2ccccc2)N1S(=O)(=O)c1ccc(C)cc1,composite z-score,[1],1.57
same,z-score,[2],0.73 (inactive)
same,z-score,[3],1.67 (inactive)
same,z-score,[4],1.7 (inactive)
same,composite z-score,[5],0.352
same,z-score,[6],-0.209 (inactive)
same,composite z-score,[7],0.326
same,composite z-score,[8],0.0974
same,composite z-score,[9],1.08
same,composite z-score,[10],0.21
C=CCC(OC(C)=O)[C@@H]1[C@@H](N(Cc2cc3ccccc3o2)C(=O)Cc2ccc(OC)cc2)c2cc(OCCCO)ccc2N1C(=O)Cc1ccc(OC)cc1 (stereo not given in full),composite z-score,[1],0.0873
same,z-score,[2],-0.484 (inactive)
same,z-score,[3],0.142 (inactive)
same,z-score,[4],-0.197 (inactive)
same,composite z-score,[5],0.0103
same,z-score,[6],-0.847 (inactive)
same,composite z-score,[7],-0.0757
same,composite z-score,[8],0.312
same,composite z-score,[9],-0.293
same,composite z-score,[10],-0.108
